Consider 33 compounds from PubChem BioAssay AID588763 (NMMLSC, 2011).

SMILES strings stand for the structures. Entries with a potency or affinity are not part of this list. Activity calls are given as the source filed them. The rule behind the calls is not given here.

The target in the assay is Beta-2 adrenergic receptor (Homo sapiens) (UniProt P07550). In words: ADRB2 activation measured by internalization – cell-based, FAP fluorogen, flow cytometry, cherry pick 1, dose response (AID 588763). As to conditions: AM2.2-beta2AR cells, 90 min; series mostly up to 33 µM.
Beta-2 adrenergic receptor (Homo sapiens), sequence (P07550 whole entry, looked up): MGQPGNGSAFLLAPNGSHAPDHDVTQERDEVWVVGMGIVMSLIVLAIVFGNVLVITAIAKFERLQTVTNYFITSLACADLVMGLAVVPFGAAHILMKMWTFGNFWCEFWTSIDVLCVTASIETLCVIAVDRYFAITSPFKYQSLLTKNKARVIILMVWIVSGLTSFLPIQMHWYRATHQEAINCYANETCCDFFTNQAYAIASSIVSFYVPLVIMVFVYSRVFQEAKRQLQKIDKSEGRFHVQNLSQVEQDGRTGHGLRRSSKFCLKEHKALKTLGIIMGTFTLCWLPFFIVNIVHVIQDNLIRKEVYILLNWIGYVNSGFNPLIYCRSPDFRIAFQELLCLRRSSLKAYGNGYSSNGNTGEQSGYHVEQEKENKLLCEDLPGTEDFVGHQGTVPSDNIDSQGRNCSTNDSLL

Take `COC(=O)c1ccc(CN2CCC(Oc3ccc(C(=O)N4CCCCC4)cc3)CC2)cc1`: the compound was classed as inactive.
`COc1ccc(-n2nc3c(N4CCC(C(=O)NCc5ccco5)CC4)nnc(C)c3c2C)cc1`: the call was inactive.
The value for `O=C(Nc1ccc(NC(=O)c2ccccc2F)cc1)c1cccs1` was “inactive”; that for `COc1ccccc1C(=O)Nc1ccc2oc(-c3ccc(F)cc3)nc2c1` was “inactive”; that for `COc1ccc(-c2nc(NC(=O)c3cc(C(C)(C)C)nn3C)sc2C)cc1` was “inactive”.
The value for `O=C(Nc1ccc(-c2cccc(F)c2)cc1)C1CCCN(Cc2ccccn2)C1` (stereo not drawn) was “inactive”; that for `O=C(c1cc(COc2ccc(F)cc2Cl)on1)N1CC2C[C@@H]3CC1C[C@H](C2)C3` was “inactive”.
Turning to `COc1ccccc1C(=O)Nc1ccc(S(=O)(=O)N2CCCCC2c2cccnc2)cc1` (stereo not drawn), the result was inactive.
The value for `COc1ccc(-c2nc3c4ccccc4ccn3c2CN2CCOCC2)cc1OC` was “inactive”.
Then `COc1ccccc1CNC(=O)CCn1c(=O)[nH]c2ccsc2c1=O`, with “inactive”; and `CC1CCCN(C(C(=O)Nc2ccc3c(c2)OCO3)c2ccccc2)C1` (stereo not drawn), with “inactive”; and `N=c1n(CC(=O)c2ccc([N+](=O)[O-])cc2)c2ccccc2n1Cc1ccccc1`, with “inactive”.
In the case of `COc1ccc(Cn2nc(-c3ccccc3)c(N3CCCCC3)cc2=O)cc1`, the result was inactive.
The value for `CCOc1cccc(CN2CCC(Oc3ccc(C(=O)N4CCCC4)cc3)CC2)c1` was “inactive”; that for `CSc1nc(SCCO)c2sc3nc(-c4ccco4)c4c(c3c2n1)CC(C)(C)OC4` was “inactive”.
Then `Cc1cccc(-c2nnc(SCc3nc4ccccc4[nH]3)n2Cc2ccco2)c1`, with “inactive”; and `Cc1cccc(C)c1NC(=O)Cn1nnc(-c2ccc(N3CCOCC3)cc2)n1`, with “inactive”.
`CCN(CC)S(=O)(=O)c1cc(C(=O)Nc2cc(Cl)ccc2N2CCN(C)CC2)ccc1Cl`: the result was inactive.
Then `O=C(CSc1ccc(Cl)cc1)Nc1ccccc1N1CCN(C(=O)c2ccccc2)CC1`, with “inactive”.
Turning to `O=C(Cn1nnc(-c2ccccc2)n1)Nc1ccccc1N1CCOCC1`, the call was inactive.
Then `CN(C)c1ccc(-c2nnn(CC(=O)Nc3ccccc3N3CCOCC3)n2)cc1`, with “inactive”; and `COc1ccc(NC(=O)Cn2nnc(-c3ccc(CN4CCOCC4)cc3)n2)c(OC)c1`, with “inactive”; and `CC(NCCc1ccc(O)cc1)C(O)c1ccc(O)cc1` (stereo not drawn), with “inactive”.
Then `O=C(Nc1ccc(S(=O)(=O)N2CCCCC2c2cccnc2)cc1)c1ccccc1F` (stereo not drawn), with “inactive”.
The value for `CCOc1ccc(NC(=O)COc2ccc(S(=O)(=O)N3CCCC3)cc2)cc1` was “inactive”; that for `CCOc1ccc(NC(=O)Cn2nnc(-c3ccccc3NC(=O)C3CC3)n2)cc1` was “inactive”; that for `CCC(NC(=O)c1cc(COc2cncc(Cl)c2)on1)c1ccc(C)cc1` (stereo not drawn) was “inactive”.
Consider `COc1ccc(-n2nc3c(N4CCC(C(=O)NCc5cccc(C)c5)CC4)nnc(C)c3c2C)cc1`, for which the result was inactive.
Then `COc1ccc(CCNCC(O)c2ccccc2)cc1` (stereo not drawn), with “inactive”; and `COc1ccccc1-c1cc(C(F)(F)F)nc(S(=O)(=O)CCCC(=O)N2CCCCC2C)n1` (stereo not drawn), with “inactive”; and `CCOc1ccccc1CNC(=O)C1CCN(c2nnc(C)c3c(C)n(-c4ccc(C)cc4)nc23)CC1`, with “inactive”.
Then `Cc1ccc(OCc2cc(C(=O)NCc3cc(F)ccc3C)no2)cn1`, with “inactive”; and `c1ccc(-c2nnc(SCc3nc4ccccc4[nH]3)n2Cc2ccco2)cc1`, with “inactive”.
